We go through twelve compounds from PubChem BioAssay (NCI).

Some test systems named below: BT-549 breast; MDA-MB-435 melanoma; SW-620 colon; MCF7 breast; HCT-116 colon; HCC-2998 colon; KM12 colon; T-47D breast.
Holding throughout (experiment): NCI-60 one-dose screen, 48 h (100 = growth as untreated, 0 = no growth, -100 = all killed)
Common to all, as to conditions: 10 µM unless noted

This is part of a sample that, as a whole, favours compounds with a hit. Of some 83,000 tested, about 20% had one in any assay.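 The test compound was applied at a single concentration to cells in 96-well plates for 48 hours, and percent growth was recorded.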 Unmarked numbers belong to inactive results. Activity calls are given as the source filed them. How the source made its calls: active means growth percent below 10; inactive means the rest.

On to `CC(C)C(=O)Nc1n[nH]c2cc(-c3cccc(NS(=O)(=O)C4CC4)c3)ccc12`, for which the growth was 42.3% with BT-549 breast; 12.9% in the assay on MDA-MB-435 melanoma; 74.5% with SW-620 colon; 33.2% with MCF7 breast; 52.5% in the assay on HCT-116 colon; 83.4% with HCC-2998 colon. Besides, the growth in the assay on KM12 colon is 61.3%.

For the compound `COc1ccccc1N1C(=O)/C(=C/C2=Cc3ccccc3OC2)SC1=S`, the growth with T-47D breast is 89.7%; with MDA-MB-435 melanoma, 97.8%; with SW-620 colon, 95.4%; in the assay with MCF7 breast, 95.5%; in the assay on HCT-116 colon, 84.9%; in the assay with HCC-2998 colon, 102%.

For `COc1ccc(Cl)cc1NC(=O)C(Br)C(Br)C(=O)O` (configuration not stated), the growth in the assay on T-47D breast was 19.9%; in the assay on MDA-MB-435 melanoma it was 34.2%; in the assay with SW-620 colon, 8.71% (active); in the assay on MCF7 breast, 23.8%; with HCT-116 colon it was 8.19% (active); with HCC-2998 colon, 38.6%. Further, in the assay on KM12 colon, the growth is 83.2%.

Turning to `O=C(CCCCCCSc1nc(-c2ccccc2)cc(-c2ccc(Cl)cc2)n1)NO`, the growth with T-47D breast is -13.7% (active); with MDA-MB-435 melanoma, 19.4%; in the assay on SW-620 colon it was 11.9%; with MCF7 breast, 15.9%; with HCT-116 colon it was 6.79% (active); in the assay on HCC-2998 colon, 51.8%. Further, the growth in the assay on KM12 colon was 31.4%.

Regarding `COc1ccc(NC(=O)CSc2nnc(-c3cc(-c4ccccc4)nc4ccccc34)n2-c2ccccc2)cc1`, the growth in the assay on T-47D breast is 78.4%; in the assay on MDA-MB-435 melanoma, 99.2%; with SW-620 colon, 101%; in the assay with MCF7 breast it was 89.1%; with HCT-116 colon, 92.6%; in the assay with HCC-2998 colon it was 107%. Also, the growth in the assay with KM12 colon is 98.1%.

For `CS(=O)(=O)c1ccc(Nc2nc(N[C@H]3CCCC[C@H]3N)nc3cc[nH]c(=O)c23)cc1`, the growth in the assay on T-47D breast is -3.45% (active); in the assay on MDA-MB-435 melanoma it was -4.07% (active); with SW-620 colon, 6.42% (active); with MCF7 breast, 5.47% (active); in the assay with HCT-116 colon, -2.19% (active); in the assay with HCC-2998 colon it was -13.1% (active). Moreover, the growth in the assay on KM12 colon was 0.908% (active).

As for `Cc1ccc(N2CCN(C(=S)c3cccs3)CC2)cc1`, the growth in the assay with T-47D breast is 86.2%; in the assay on BT-549 breast it was 74.2%; in the assay on MDA-MB-435 melanoma, 109%; with MCF7 breast, 89.3%; with HCT-116 colon, 93.2%; with HCC-2998 colon, 94.3%. For the same compound, the growth with KM12 colon is 113%.

Consider `N#C/C(=C\c1ccc(-c2ccccc2F)o1)c1nc(-c2ccco2)cs1`, for which the growth with T-47D breast was 14.5%; in the assay with MDA-MB-435 melanoma, 101%; in the assay with SW-620 colon, 96.1%; in the assay on MCF7 breast, 37.7%; in the assay with HCT-116 colon, 93%; with HCC-2998 colon, 67.8%. Besides, the growth with KM12 colon was 63.9%.

In the case of `Cc1ccc(NS(=O)(=O)c2ccc3c(c2)C(=O)CC(c2ccc(C(=O)C(C)C)cc2)N3)cc1C` (configuration not stated), the growth in the assay on T-47D breast is 39.8%; in the assay with BT-549 breast it was 65.6%; with MDA-MB-435 melanoma, 58.3%; with MCF7 breast, 37.4%; in the assay with HCT-116 colon, 54%; with HCC-2998 colon it was 89.9%. Besides, the growth with KM12 colon is 71.9%.

As for `CCN(CC)S(=O)(=O)c1cccc(-c2ccc3c(NC(=O)C4CC4)n[nH]c3c2)c1`, the growth with BT-549 breast was 1.05% [6.25 µM] (active); in the assay on MDA-MB-435 melanoma, 7.53% [6.25 µM] (active); in the assay with SW-620 colon, 26.1% [6.25 µM]; in the assay on MCF7 breast, 6.78% [6.25 µM] (active); in the assay on HCT-116 colon, 11.9% [6.25 µM]; in the assay on HCC-2998 colon, 43.9% [6.25 µM].

For `O=C(CSc1nccc(Nc2ccc(S(=O)(=O)Nc3nccs3)cc2)n1)c1ccc(F)cc1`, the growth is 84% with T-47D breast; 104% in the assay on MDA-MB-435 melanoma; 99.6% in the assay on SW-620 colon; 96.9% in the assay on MCF7 breast; 95.9% with HCT-116 colon; 107% in the assay with HCC-2998 colon. Further, in the assay on KM12 colon, the growth is 106%.

For the compound `C=CCn1c(C)nc2cc(Nc3nc(Cl)nc4ccccc34)ccc21`, the growth with T-47D breast was 81.5%; with BT-549 breast it was 94.8%; in the assay with MDA-MB-435 melanoma, 93.3%; in the assay on MCF7 breast it was 94.6%; with HCT-116 colon, 91.5%; with HCC-2998 colon, 101%. Also, the growth with KM12 colon is 95.2%.
